Data from PubChem BioAssay (EPA / NIEHS).
“And” between values parts separate entries of the source, which are not always exact repeats. Identical values can stand only once. Records with an inconclusive call do not appear. Where a structure was tested more than once in an assay, its records may differ in their call. The source made the active and inactive calls. Rule for the calls, unless noted: active = hit-call score of the fitted dose curve at least 0.9, where 1 is the maximum; inactive = score below 0.9.

Tests used:
[1] = ATG_PBREM_CIS: Attagene CIS-FACTORIAL HepG2 Assay for human Phenobarbital-responsive Enhancer Module (PBREM) (AID 2282955); conditions: HepG2 PBREM cis-reporter, Attagene multiplexed transcription; actives raise or lower the signal
Method in brief: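 After a 24 h incubation with test chemical, transfected HepG2 cells yield total RNA; reporter-specific RT-PCR products are fluorescently labelled, HpaI-digested and resolved by capillary electrophoresis against ROX size standards.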

[2] = molecular target: Paired box protein Pax-6 (Homo sapiens) (UniProt P26367); assay: ATG_Pax6_CIS: Attagene CIS-FACTORIAL HepG2 Assay for human Paired Box 6 (PAX6) (AID 2282956); conditions: HepG2 CIS-FACTORIAL PAX6 reporter transcription, RNA readout; actives raise or lower the signal
Chain of Paired box protein Pax-6 (Homo sapiens) (P26367 whole entry, looked up): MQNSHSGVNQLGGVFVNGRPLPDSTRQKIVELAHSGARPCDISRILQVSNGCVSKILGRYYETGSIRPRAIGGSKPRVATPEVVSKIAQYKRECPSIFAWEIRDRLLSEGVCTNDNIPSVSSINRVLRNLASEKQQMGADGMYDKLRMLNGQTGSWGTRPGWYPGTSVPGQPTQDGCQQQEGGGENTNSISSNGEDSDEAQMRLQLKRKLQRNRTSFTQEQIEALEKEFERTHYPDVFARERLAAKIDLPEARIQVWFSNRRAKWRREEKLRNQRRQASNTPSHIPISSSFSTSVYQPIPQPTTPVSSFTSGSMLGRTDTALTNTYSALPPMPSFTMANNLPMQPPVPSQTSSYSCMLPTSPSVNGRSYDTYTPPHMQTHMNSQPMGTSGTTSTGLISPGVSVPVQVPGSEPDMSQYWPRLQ
Method in brief: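 DMSO-referenced bidirectional fits of reporter mRNA fluorescence; HepG2 with transient cis-promoter MRTUs, 24 h post-dose, RT-PCR plus capillary electrophoresis detection.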

[3] = ATG_PXRE_CIS: Attagene CIS-FACTORIAL HepG2 Assay for human Pregnane X Receptor Element (PXRE) (AID 2282957); conditions: HepG2 Attagene CIS-FACTORIAL PXRE reporter, mRNA; actives raise or lower the signal
Method in brief: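 Using HepG2 transfected with multiple reporter transcription units, endogenous factor-driven transcription was scored as reporter mRNA after 24 h exposure.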

[4] = ATG_PPRE_CIS: Attagene CIS-FACTORIAL HepG2 Assay for human Peroxisome Proliferator-activated Response Element (PPRE) (AID 2282958); conditions: HepG2 PPRE cis-element reporter, Attagene transcription factor profiling; actives raise or lower the signal
Method in brief: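 Multiplexed reporter transcription units under cis-regulatory promoters were transfected into HepG2 cells to capture endogenous factor activity. A 24 h incubation preceded RNA isolation and fluorescent RT-PCR fragment analysis.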

[5] = ATG_RORE_CIS: Attagene CIS-FACTORIAL HepG2 Assay for human RAR-related Orphan Receptor Element (RORE) (AID 2282959); conditions: HepG2 Attagene cis-factorial RORE reporter, mRNA; actives raise or lower the signal
Method in brief: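 Fluorescence intensity of reporter-specific cDNA fragments, separated by capillary electrophoresis, gives the signal. Source: HepG2 liver cells transiently transfected with cis-element reporters and exposed 24 h; DMSO-normalized bidirectional fit.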

[6] = ATG_Sox_CIS: Attagene CIS-FACTORIAL HepG2 Assay for human SRY-box transcription factor (SOX) (AID 2282960); conditions: HepG2 Attagene cis-factorial SOX reporter, mRNA; actives raise or lower the signal
Method in brief: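 After 24 h of chemical treatment, transfected HepG2 reporter cells are lysed for total RNA. Transcript levels come from RT-PCR with labelled primer extension and capillary electrophoresis, analysed bidirectionally versus DMSO.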

[7] = molecular target: Transcription factor Sp1 (Homo sapiens) (UniProt P08047); assay: ATG_Sp1_CIS: Attagene CIS-FACTORIAL HepG2 Assay for human Specificity Protein 1 (Sp1) (AID 2282961); conditions: HepG2 Sp1 cis-reporter transcription, actives raise or lower the signal
Chain of Transcription factor Sp1 (Homo sapiens) (P08047 whole entry, looked up): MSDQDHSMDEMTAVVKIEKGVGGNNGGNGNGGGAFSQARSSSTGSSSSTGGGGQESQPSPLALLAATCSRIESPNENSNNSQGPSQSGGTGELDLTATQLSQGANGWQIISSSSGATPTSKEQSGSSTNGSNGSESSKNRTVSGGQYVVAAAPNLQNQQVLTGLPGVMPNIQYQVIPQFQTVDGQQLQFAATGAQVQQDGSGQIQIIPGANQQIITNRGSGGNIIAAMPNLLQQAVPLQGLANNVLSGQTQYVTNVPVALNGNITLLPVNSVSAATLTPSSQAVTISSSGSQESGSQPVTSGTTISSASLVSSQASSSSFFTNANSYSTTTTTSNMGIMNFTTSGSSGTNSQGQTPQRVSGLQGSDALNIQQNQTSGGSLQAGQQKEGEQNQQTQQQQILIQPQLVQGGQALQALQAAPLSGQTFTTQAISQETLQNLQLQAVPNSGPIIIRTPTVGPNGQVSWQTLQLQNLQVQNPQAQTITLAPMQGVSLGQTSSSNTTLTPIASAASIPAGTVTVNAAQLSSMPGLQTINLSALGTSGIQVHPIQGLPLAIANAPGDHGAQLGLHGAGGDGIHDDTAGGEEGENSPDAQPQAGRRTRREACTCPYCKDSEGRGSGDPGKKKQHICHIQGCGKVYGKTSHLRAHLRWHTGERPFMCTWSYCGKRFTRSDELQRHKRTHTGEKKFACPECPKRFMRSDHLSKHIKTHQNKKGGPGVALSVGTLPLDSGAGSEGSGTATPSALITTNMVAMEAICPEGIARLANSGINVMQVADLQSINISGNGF
Method in brief: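 Sp1-driven reporter mRNA, read as capillary electrophoresis fluorescence after RT-PCR, in transiently transfected HepG2 cells dosed for 24 h; signal change in either direction relative to DMSO.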

[8] = ATG_SREBP_CIS: Attagene CIS-FACTORIAL HepG2 Assay for human Sterol Regulatory Element Binding (SREBP) (AID 2282962); conditions: HepG2 Attagene cis-factorial SREBP reporter, mRNA; actives raise or lower the signal
Method in brief: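 In this cis-format assay, HepG2 liver cells express reporters controlled by promoter elements responsive to native transcription factors. Exposure lasts 24 h; reporter mRNA fluorescence from capillary electrophoresis gives the signal, fitted bidirectionally against DMSO.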

[9] = molecular target: Signal transducer and activator of transcription 3 (Homo sapiens) (UniProt P40763); assay: ATG_STAT3_CIS: Attagene CIS-FACTORIAL HepG2 Assay for human Signal Transducer and Activator of Transcription 3 (STAT3) (AID 2282963); conditions: HepG2, Attagene cis-factorial STAT3 reporter transcription; actives raise or lower the signal
Chain of Signal transducer and activator of transcription 3 (Homo sapiens) (P40763 whole entry, looked up): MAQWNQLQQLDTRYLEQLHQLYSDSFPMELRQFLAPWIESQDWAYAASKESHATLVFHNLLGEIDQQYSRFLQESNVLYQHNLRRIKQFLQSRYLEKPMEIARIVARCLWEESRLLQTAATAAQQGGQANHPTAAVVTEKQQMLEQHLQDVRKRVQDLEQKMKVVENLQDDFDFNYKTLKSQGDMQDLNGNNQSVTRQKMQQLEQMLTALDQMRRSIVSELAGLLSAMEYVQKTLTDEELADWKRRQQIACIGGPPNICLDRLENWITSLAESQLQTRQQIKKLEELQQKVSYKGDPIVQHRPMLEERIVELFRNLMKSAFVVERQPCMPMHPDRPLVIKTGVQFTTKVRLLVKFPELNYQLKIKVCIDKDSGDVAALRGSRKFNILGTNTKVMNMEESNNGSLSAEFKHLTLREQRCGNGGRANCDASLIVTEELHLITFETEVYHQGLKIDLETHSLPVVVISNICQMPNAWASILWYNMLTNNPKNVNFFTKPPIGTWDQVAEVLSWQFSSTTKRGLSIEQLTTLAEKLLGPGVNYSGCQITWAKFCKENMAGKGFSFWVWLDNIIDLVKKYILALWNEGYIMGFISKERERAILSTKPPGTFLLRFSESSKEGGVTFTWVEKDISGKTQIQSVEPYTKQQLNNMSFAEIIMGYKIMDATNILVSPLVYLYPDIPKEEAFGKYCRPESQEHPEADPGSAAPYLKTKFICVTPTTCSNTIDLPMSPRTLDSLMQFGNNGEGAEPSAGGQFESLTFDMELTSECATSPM
Method in brief: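 Uses human liver HepG2 transiently carrying cis-regulated reporter transcription units. Following 24 h dosing, reporter mRNA induction was detected by RT-PCR and capillary electrophoresis, analysed bidirectionally versus DMSO.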

[10] = ATG_TA_CIS: Attagene CIS-FACTORIAL HepG2 Assay for human TA Basal Promoter (AID 2282964); conditions: HepG2 Attagene CIS-factorial TA basal promoter reporter; actives raise or lower the signal
Method in brief: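 HepG2 cells transiently transfected with multiple reporter units under cis promoter elements, reporting endogenous transcription factor activity; this endpoint tracks the TA basal promoter as background control. Reporter mRNA after 24 h dosing measured by RT-PCR/capillary electrophoresis; bidirectional fits versus DMSO.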

[11] = ATG_TCF_b_cat_CIS: Attagene CIS-FACTORIAL HepG2 Assay for human T-Cell-Factor with beta-catenin (TCF/b-cat) (AID 2282965); conditions: HepG2 TCF/beta-catenin cis-reporter transcription, actives raise or lower the signal
Method in brief: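 In this cis-format system, transfected HepG2 cells report endogenous transcription factor activity. Readout after 24 h exposure is reporter transcript abundance from RT-PCR and capillary electrophoresis, analysed for gain or loss of signal versus DMSO.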

[12] = ATG_TAL_CIS: Attagene CIS-FACTORIAL HepG2 Assay for human TAL Basal Promoter (AID 2282966); conditions: HepG2 Attagene cis-factorial TAL promoter reporter; actives raise or lower the signal;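 note: background control endpoint measuring basal TAL promoter reporter mRNA not a specific factor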
Method in brief: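 After 24 hours of chemical exposure, transfected HepG2 cells yielded RNA that was converted to 6-FAM-labelled, HpaI-digested reporter fragments for capillary electrophoresis. Values derive from bidirectional fitting against DMSO controls.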

[13] = ATG_TGFb_CIS: Attagene CIS-FACTORIAL HepG2 Assay for human Transforming Growth Factor (TGF) (AID 2282967); conditions: HepG2 Attagene CIS TGFb reporter, mRNA transcription; actives raise or lower the signal
Method in brief: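 HepG2 cells transiently transfected with cis-promoter-driven multiple reporter units measure endogenous TF activity; reporter mRNA quantified at 24 h by RT-PCR, FAM labeling, HpaI digestion and capillary electrophoresis. Bidirectional fit vs DMSO.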

[14] = ATG_VDRE_CIS: Attagene CIS-FACTORIAL HepG2 Assay for human Vitamin D Receptor Element (VDRE) (AID 2282968); conditions: HepG2 VDRE cis-reporter transcription, actives raise or lower the signal
Method in brief: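 Transfected HepG2 reporter cells, chemical treatment 24 h. RNA isolated, cDNA amplified with reporter-specific primers, products analysed by capillary electrophoresis. Endpoint fitted in both directions versus DMSO.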

[15] = molecular target: Nuclear receptor subfamily 1 group I member 3 (Homo sapiens) (UniProt Q14994); assay: ATG_CAR_TRANS: Attagene TRANS-FACTORIAL HepG2 Assay for human Constitutive Androstane Receptor (CAR) (AID 2282969; active = hit-call score of the fitted dose curve at least 0.9, where 1 is the maximum;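 note: activators raise reporter mRNA above DMSO so AC50 marks induction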); conditions: HepG2 Attagene TRANS-FACTORIAL CAR reporter
Chain of Nuclear receptor subfamily 1 group I member 3 (Homo sapiens) (Q14994 whole entry, looked up, the tested form may be a part): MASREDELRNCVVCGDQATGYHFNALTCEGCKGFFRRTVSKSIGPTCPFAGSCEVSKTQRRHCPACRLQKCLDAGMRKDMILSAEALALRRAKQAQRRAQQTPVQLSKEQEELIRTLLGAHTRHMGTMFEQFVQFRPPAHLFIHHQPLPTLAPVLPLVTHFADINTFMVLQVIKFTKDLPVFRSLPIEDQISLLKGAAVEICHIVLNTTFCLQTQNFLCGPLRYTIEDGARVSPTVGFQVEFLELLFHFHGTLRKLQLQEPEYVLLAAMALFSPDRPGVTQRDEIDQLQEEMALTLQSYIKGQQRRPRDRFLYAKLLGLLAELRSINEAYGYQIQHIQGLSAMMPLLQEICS
Method in brief: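 Steps: transient transfection of HepG2 with multiple GAL4-UAS reporter units; 24 h compound incubation; RNA isolation, RT-PCR, 6-FAM primer extension, HpaI digest; capillary electrophoresis. Gain-of-signal relative to DMSO negative control.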

[16] = molecular target: Estrogen receptor (Homo sapiens) (UniProt P03372); assay: ATG_ERa_TRANS: Attagene TRANS-FACTORIAL HepG2 Assay for human Estrogen Receptor alpha (ERa) (AID 2282970; active = hit-call score of the fitted dose curve at least 0.9, where 1 is the maximum); conditions: HepG2 Attagene TRANS ERa GAL4 reporter, mRNA
Chain of Estrogen receptor (Homo sapiens) (P03372 whole entry, looked up, the tested form may be a part): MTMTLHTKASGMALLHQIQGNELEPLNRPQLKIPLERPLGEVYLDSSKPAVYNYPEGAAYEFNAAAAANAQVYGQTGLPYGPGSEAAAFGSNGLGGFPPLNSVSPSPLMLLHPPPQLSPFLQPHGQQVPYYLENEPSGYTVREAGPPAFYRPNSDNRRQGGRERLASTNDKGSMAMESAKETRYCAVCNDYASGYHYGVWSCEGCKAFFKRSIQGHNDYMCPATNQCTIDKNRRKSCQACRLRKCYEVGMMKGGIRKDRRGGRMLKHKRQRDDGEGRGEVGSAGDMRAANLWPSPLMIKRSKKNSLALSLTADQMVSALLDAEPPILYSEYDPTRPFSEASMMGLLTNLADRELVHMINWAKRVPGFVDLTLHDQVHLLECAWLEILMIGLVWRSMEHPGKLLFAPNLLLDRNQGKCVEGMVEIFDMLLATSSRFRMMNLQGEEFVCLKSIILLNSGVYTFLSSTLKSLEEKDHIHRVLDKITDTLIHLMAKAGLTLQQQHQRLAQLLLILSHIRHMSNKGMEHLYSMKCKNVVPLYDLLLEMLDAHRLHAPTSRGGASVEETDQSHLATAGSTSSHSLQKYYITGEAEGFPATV
Method in brief: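 Liver-derived HepG2 cells expressing chimeric nuclear receptor-Gal4 proteins from transient transfection were exposed for 24 hours. Gain of reporter mRNA signal versus DMSO, read by capillary electrophoresis of FAM-labelled PCR products, was recorded.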

[17] = molecular target: X-box-binding protein 1 (Homo sapiens) (UniProt P17861); assay: ATG_Xbp1_CIS: Attagene CIS-FACTORIAL HepG2 Assay for human X-box Binding Protein 1 (XBP1) (AID 2282972); conditions: HepG2 XBP1 cis-element reporter, Attagene multiplex; actives raise or lower the signal
Chain of X-box-binding protein 1 (Homo sapiens) (P17861 whole entry, looked up): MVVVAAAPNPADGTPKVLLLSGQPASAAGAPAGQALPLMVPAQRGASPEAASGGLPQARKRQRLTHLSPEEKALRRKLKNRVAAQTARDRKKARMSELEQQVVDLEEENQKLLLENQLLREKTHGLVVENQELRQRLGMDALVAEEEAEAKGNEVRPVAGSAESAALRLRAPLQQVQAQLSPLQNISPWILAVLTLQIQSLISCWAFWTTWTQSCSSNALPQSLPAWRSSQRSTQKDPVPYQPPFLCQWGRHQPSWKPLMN
Method in brief: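 Changes in reporter transcript abundance, read by RT-PCR and capillary electrophoresis, reflect endogenous transcription factor activity. Transfected HepG2 cells received compound for 24 hours; DMSO defined baseline for bidirectional analysis.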

[18] = ATG_M_19_TRANS: Attagene TRANS-FACTORIAL HepG2 Assay for M19 Transcription Factor (Internal Marker) (AID 2282974; active = hit-call score of the fitted dose curve at least 0.9, where 1 is the maximum); conditions: HepG2 Attagene TRANS-FACTORIAL M19 internal marker reporter
Method in brief: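 Measured here: internal-marker reporter transcript from HepG2 cells transfected with MRTUs, harvested at 24 h. cDNA PCR products were 6-FAM labelled by primer extension, cut with HpaI for 2 h at 37 C, and resolved by CE.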

[19] = molecular target: Steroid hormone receptor ERR1 (Homo sapiens) (UniProt P11474); assay: ATG_ERRa_TRANS: Attagene TRANS-FACTORIAL HepG2 Assay for human Estrogen-Related Receptor alpha (ERRa) (AID 2282971; active = hit-call score of the fitted dose curve at least 0.9, where 1 is the maximum); conditions: HepG2 Attagene TRANS reporter, ERRa transactivation
Chain of Steroid hormone receptor ERR1 (Homo sapiens) (P11474 whole entry, looked up, the tested form may be a part): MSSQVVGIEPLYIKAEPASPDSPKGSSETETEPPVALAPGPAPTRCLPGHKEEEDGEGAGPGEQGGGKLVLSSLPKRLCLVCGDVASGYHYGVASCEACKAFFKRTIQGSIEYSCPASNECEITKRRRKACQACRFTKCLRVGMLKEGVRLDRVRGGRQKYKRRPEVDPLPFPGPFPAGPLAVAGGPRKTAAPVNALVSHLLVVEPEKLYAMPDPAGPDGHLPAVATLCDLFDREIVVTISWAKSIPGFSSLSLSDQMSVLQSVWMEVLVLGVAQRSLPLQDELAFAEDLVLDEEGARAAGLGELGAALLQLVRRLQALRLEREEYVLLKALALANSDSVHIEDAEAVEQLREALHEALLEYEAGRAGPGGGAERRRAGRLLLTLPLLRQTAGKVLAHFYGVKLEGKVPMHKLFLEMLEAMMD
Method in brief: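 Reporter transcript induction was quantified by RT-PCR and capillary electrophoresis of FAM-labelled, HpaI-cut products after 24 h treatment of HepG2 cells carrying transiently transfected GAL4-UAS reporter units and an exogenous ERRa-Gal4 fusion; activity scored as increase over DMSO.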

[20] = ATG_GAL4_TRANS: Attagene TRANS-FACTORIAL HepG2 Assay for GAL4 (Internal Marker) (AID 2282976; active = hit-call score of the fitted dose curve at least 0.9, where 1 is the maximum); conditions: HepG2 Attagene TRANS GAL4 internal marker reporter
Method in brief: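 First, HepG2 cells were transfected with reporter units under GAL4-UAS control. Next, they were treated with chemical for 24 h. Finally, RNA was reverse-transcribed, PCR-amplified, FAM-labelled and resolved by capillary electrophoresis, with induction scored against DMSO.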

Measured: AC50

CC[C@H](C)[C@@H](C(=O)O)n1sc2ccccc2c1=O
not listed: [19] | [20]
inactive: all other assays above

O=C(/C=C/c1ccc(O)cc1)CC(=O)/C=C/c1ccc(O)cc1
active: [2] 14.6 µM | [5] 2.56 µM | [6] 25.7 µM | [14] 5.76 µM
not listed: [18] | [20]
inactive: all other assays above

CC(C)(C)c1cc(C(C)(C)C)c(O)c(C(C)(C)C)c1
active: [3] 3.08 µM and 6.33 µM | [4] 416 nM and 8.82 µM | [7] 80.6 µM | [8] 11.7 µM | [11] 87.1 µM | [17] 20.3 µM
inactive: [1] | [2] | [5] | [6] | [7] | [8] | [9] | [10] | [11] | [12] | [13] | [15] | [16] | [17] | [18] | [20]

CCCCCCCCOC(=O)CCCCCCCCC(=O)OCCCCCCCC
inactive: all assays above

CCc1nn(C2CCCCC2)c2cc(C3(C#N)CCC(C(=O)O)CC3)ccc12 (stereo not given)
active: [2] 100 µM | [4] 438 nM | [5] 32.4 µM | [8] 65.5 µM | [10] 69.9 µM | [11] 52.3 µM | [14] 48.7 µM
not listed: [15] | [18] | [19] | [20]
inactive: all other assays above

O=C(O)Cc1cc(I)c(Oc2cc(I)c(O)c(I)c2)c(I)c1
active: [1] 113 µM and 17.5 µM | [2] 67 µM | [4] 4.68 µM and 13.3 µM | [5] 53.6 µM and 10.8 µM | [6] 23.4 µM and 18.1 µM | [7] 31.3 µM and 17 µM | [8] 4.05 µM and 5.53 µM | [10] 84.2 µM | [12] 67 µM | [14] 18.1 µM and 23 µM | [17] 34.1 µM
inactive: [2] | [3] | [9] | [10] | [11] | [12] | [13] | [16] | [17] | [18] | [20]

CCCCCCC(=O)O
inactive: [1] | [2] | [3] | [5] | [6] | [7] | [8] | [9] | [10] | [11] | [12] | [13] | [14] | [15] | [16] | [19] | [17] | [18] | [20]
active: [3] 53.4 µM

OCCC(F)(F)C(F)(F)C(F)(F)C(F)(F)C(F)(F)C(F)(F)F
inactive: [1] | [2] | [3] | [4] | [5] | [6] | [7] | [8] | [9] | [10] | [11] | [12] | [13] | [15] | [16] | [17] | [20]
active: [2] 176 µM | [8] 100 µM | [13] 157 µM | [17] 134 µM

CC(C)(C)CC(C)(C)c1ccc(O)c(-n2nc3ccccc3n2)c1
active: [3] 1.15 µM | [14] 6.7 µM | [16] 26.8 µM
not listed: [15] | [18] | [19] | [20]
inactive: all other assays above

c1ccc2c(c1)ccc1ccccc12
active: [3] 58.4 µM
not listed: [18] | [20]
inactive: all other assays above

CN1CCN(c2ccccc2/C=C2\SCCN(c3ccc(Cl)c(Cl)c3)C2=O)CC1
active: [3] 2.88 µM | [8] 5.37 µM
not listed: [18]
inactive: all other assays above
